The values that follow come from PubChem BioAssay (NCI).

Molecules are shown by their SMILES. “And” between values parts separate entries of the source, which are not always exact repeats. Identical values can stand only once. About 83,000 compounds went through this panel and 20% of them were active in at least one assay; those are over-represented in the sample as a whole.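 Each cell line was grown in a 96-well plate and treated with one concentration of compound for 48 hours. Values below 10 were considered active.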 A number with no mark means an inactive call. The source made the active and inactive calls.

Common to all, as to experiment: NCI-60 one-dose screen, 48 h (100 = growth as untreated, 0 = no growth, -100 = all killed)
One assay concerns T-47D breast. Particulars: 10 µM unless noted.
Another assay deals with MDA-MB-435 melanoma. Particulars: 10 µM unless noted.
The subject of the next assay is SW-620 colon. Particulars: 10 µM unless noted.
Another assay concerns HCT-116 colon. Particulars: 10 µM unless noted.
Another assay concerns HCC-2998 colon. Particulars: 10 µM unless noted.
The next assay deals with KM12 colon. Particulars: 10 µM unless noted.
In another assay the test system is MCF7 breast.

For the compound `CC1(C)CC(=O)C=C(N)C1`, the growth in the assay with T-47D breast is 141%; in the assay with MDA-MB-435 melanoma, 99.2%; with SW-620 colon, 96%; in the assay with HCT-116 colon, 102%; in the assay on HCC-2998 colon, 45.4%; in the assay on KM12 colon, 124%.
For `C=CC(C)(C)n1cc(C2=C(O)C(=O)C(c3cn(C(C)(C)C=C)c4ccccc34)=C(O)C2=O)c2ccccc21`, the growth was 85.9% with T-47D breast; 105% with SW-620 colon; 96.1% in the assay with MCF7 breast (10 µM); -81.2% (active) and -91.7% (active) in the assay on MCF7 breast (100 µM); 97.4% with HCT-116 colon; 99.9% in the assay on KM12 colon.
Take `Clc1ccc(/C=C/c2ccccn2)cc1`: the growth in the assay on T-47D breast is 44.1%; with MDA-MB-435 melanoma, 105%; in the assay on SW-620 colon, 84.2%; in the assay with HCT-116 colon it was 81.6%; in the assay on KM12 colon it was 89.8%.
Take `C=C(C)[C@@H]1CC[C@]2(CO)CC[C@]3(C)[C@H](CC[C@@H]4[C@@]5(C)CC[C@H](O)C(C)(C)[C@@H]5CC[C@]43C)[C@@H]12`: the growth in the assay with T-47D breast is 32.2%; in the assay with MDA-MB-435 melanoma, 77.9%; in the assay on SW-620 colon, 54.6%; with MCF7 breast (10 µM unless noted) it was 42.9%; in the assay on HCT-116 colon, 1.87% (active); with KM12 colon, 49.1%.
As to `COc1ccc(Br)c2c1C(=O)CC2`, the growth was 133% in the assay with T-47D breast; 116% with MDA-MB-435 melanoma; 107% in the assay on MCF7 breast (10 µM unless noted); 108% in the assay with HCT-116 colon; 113% with HCC-2998 colon; 117% in the assay with KM12 colon.
On to `COc1cc(OC)c(NC(=O)C(Sc2nc(C)cc(C)c2C#N)c2ccccc2)cc1Cl` (centres undefined), for which the growth in the assay with T-47D breast was 95.9%; in the assay on MDA-MB-435 melanoma it was 105%; with MCF7 breast (10 µM unless noted) it was 95.5%; in the assay on HCT-116 colon, 86.7%; with HCC-2998 colon it was 111%.
As for `C=CC(=O)OC1CCC(C(C)(C)CC)CC1` (centres undefined), the growth in the assay with T-47D breast was 112%; with MDA-MB-435 melanoma it was 103%; in the assay with SW-620 colon, 107%; with MCF7 breast (10 µM unless noted) it was 96%; in the assay with HCT-116 colon it was 104%; with KM12 colon, 106%.
Turning to `Cn1c(=O)c2[nH]c(CCCCC(=O)O)nc2n(C)c1=O`, the growth with T-47D breast is 113%; with MDA-MB-435 melanoma, 110%; in the assay on SW-620 colon, 101%; with HCT-116 colon, 106%; in the assay on HCC-2998 colon, 111%; with KM12 colon, 106%.
With `CCOc1ccc(NC(=S)N2CCC(CCCC3CCN(C(=S)Nc4ccc(OCC)cc4)CC3)CC2)cc1`, the growth in the assay on T-47D breast is 67.8%; with MDA-MB-435 melanoma it was 90.4%; in the assay on SW-620 colon, 98.3%; in the assay with MCF7 breast (10 µM unless noted), 84.1%; with HCT-116 colon, 84.5%; with KM12 colon it was 90.6%.
Turning to `O=C1Nc2ccccc2/C1=C\c1ccccc1O`, the growth was 71.9% in the assay on T-47D breast; 82.4% in the assay with MDA-MB-435 melanoma; 95.8% in the assay with SW-620 colon; 65.5% with MCF7 breast (10 µM unless noted); 86.3% in the assay with HCT-116 colon; 82.3% in the assay with KM12 colon.
As for `O=C(O)CCCCCNC(=O)OCc1ccccc1`, the growth is 97.6% in the assay on T-47D breast; 95.2% with SW-620 colon; 93.6% in the assay with MCF7 breast (10 µM unless noted); 92.9% in the assay with HCT-116 colon; 105% with HCC-2998 colon; 101% in the assay with KM12 colon.
For the compound `Nc1ccc2c(c1)Cc1cc(N)c(N)cc1-2`, the growth is 84.4% with T-47D breast; 104% with MDA-MB-435 melanoma; 73.3% in the assay with MCF7 breast (10 µM unless noted); 95.8% with HCT-116 colon; 110% in the assay on HCC-2998 colon; 94.3% with KM12 colon.
As for `C=C1CC2(OC1=O)C(=O)N(C)c1ccc(I)cc12` (centres undefined), the growth in the assay on T-47D breast was -82.6% (active); with SW-620 colon it was -76.3% (active); in the assay on MCF7 breast (10 µM unless noted), -66.8% (active); in the assay with HCT-116 colon it was -92.6% (active); in the assay with HCC-2998 colon, -89.3% (active); in the assay with KM12 colon it was 2.99% (active).
`Cn1c2ccccc2c2nnc(NCCCCO)nc21`: the growth in the assay with T-47D breast was 76.5%; with MDA-MB-435 melanoma it was 110%; with SW-620 colon, 93%; in the assay with HCT-116 colon, 90.1%; with HCC-2998 colon, 98%; with KM12 colon, 94.8%.
For `NC(=S)c1c(N)n(C2OC(CO)C(O)C2O)c2ncnc(N)c12` (centres undefined), the growth in the assay on T-47D breast is -48.2% (active); with MDA-MB-435 melanoma it was -46.6% (active); in the assay with SW-620 colon it was -18.3% (active); with HCT-116 colon, 5.32% (active); with HCC-2998 colon, 3.23% (active); in the assay with KM12 colon, -6.52% (active).
As for `O=C(c1ccccc1O)N1CCCC1`, the growth with T-47D breast was 95.6%; in the assay with MDA-MB-435 melanoma it was 103%; in the assay with SW-620 colon, 100%; with HCT-116 colon, 88.5%; in the assay on KM12 colon, 107%.
In the case of `CCOC(=O)CNC(=O)Sc1ccc(C(C)(C)C)cc1`, the growth in the assay on T-47D breast was 88.4%; in the assay with SW-620 colon, 108%; with MCF7 breast (10 µM unless noted), 99.3%; with HCT-116 colon, 98.6%; with HCC-2998 colon, 110%; in the assay on KM12 colon, 102%.
For `C=COC(=O)C(C)(C)C`, the growth in the assay with T-47D breast is 93.8%; in the assay with MDA-MB-435 melanoma, 101%; in the assay with MCF7 breast (10 µM unless noted) it was 96%; in the assay with HCT-116 colon, 109%; in the assay on HCC-2998 colon, 94.1%; in the assay with KM12 colon, 107%.
For the compound `CSCCC(NC(=O)C(Cl)Cl)C(=O)O` (centres undefined), the growth in the assay on T-47D breast was 82.9%; in the assay on SW-620 colon it was 100%; in the assay on MCF7 breast (10 µM unless noted), 95.3%; in the assay with HCT-116 colon, 91.2%; in the assay on HCC-2998 colon, 98.8%; with KM12 colon, 106%.
As for `Cc1ccc(S(=O)(=O)CCCl)cc1`, the growth with T-47D breast is 106%; with MDA-MB-435 melanoma, 117%; with MCF7 breast (10 µM unless noted), 100%; in the assay with HCT-116 colon it was 118%; in the assay on HCC-2998 colon, 104%; in the assay with KM12 colon, 111%.
As to `Cc1cc(C(=O)c2ccccc2)cc(C)c1O`, the growth was 95.6% in the assay on T-47D breast; 97.4% in the assay on SW-620 colon; 93.8% in the assay on MCF7 breast (10 µM unless noted); 84.5% in the assay with HCT-116 colon; 102% in the assay with HCC-2998 colon; 99.6% in the assay with KM12 colon.
As to `C=CCN1CCCC1=O`, the growth in the assay with T-47D breast is 100%; with MDA-MB-435 melanoma, 101%; with MCF7 breast (10 µM unless noted), 99.6%; in the assay with HCT-116 colon, 106%; in the assay on HCC-2998 colon, 128%; in the assay with KM12 colon, 110%.
With `ClCC(Cl)C1CCC(Cl)C(Cl)C1` (centres undefined), the growth is 100% in the assay on T-47D breast, 107% in the assay on MDA-MB-435 melanoma, 95.6% in the assay with HCT-116 colon and 101% in the assay on HCC-2998 colon.
`NC(CSSCC(N)C(=O)O)C(=O)O` (centres undefined): the growth with T-47D breast was 54.7%; with MDA-MB-435 melanoma, -15.1% (active); with SW-620 colon, 21.7%; with HCT-116 colon, 18.6%; in the assay on HCC-2998 colon it was 9.17% (active); in the assay on KM12 colon, 8.65% (active).
